Shown are actives, neighbours in structure and some others; about 10% of the full set was active somewhere.
G9a block – inhibitors of human histone lysine methyltransferase G9a; Q96KQ7; G9a H3K9 monomethylation, AlphaScreen, 2 h; Potency, µM (doses to about 102 µM), for inactives: top-dose activity, negative = inhibition, most hits filed as inhibitors; actives 8.8% (n = 350,000); note: potency is the fitted concentration of half-maximal effect; % is set by controls: 0 for no effect and ±100 for the full control effect; nearly all actives have a fitted effect of over 75% in size
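Compounds were preincubated with 20 nM G9a for 15 min, after which biotinylated H3K9 peptide (500 nM) and SAM (20 uM) started a 2 h room-temperature reaction. Monomethylated product was quantified by antibody-based AlphaScreen chemiluminescence.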
Six1-Eya2 blk – inhibitors of human Six1/Eya2 interaction; AlphaScreen GST-Six1/His-Eya2 binding, biochemical; stronger effect = lower value; activity change, % (test concentration not listed); actives 0.56% (n = 360,000); in the data active = activity change below about -65%; inconclusive = mostly about -30% to -63%; note: % is set by controls: 0 for no effect and ±100 for the full control effect
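AlphaScreen with GST-Six1 and His-Eya2 (5X mix: 250 nM and 500 nM), glutathione donor and nickel acceptor beads; buffer 50 mM Tris pH 8.0, 300 mM NaCl, 1 mM TCEP; 1 h at 37 C in the dark.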
HP1b binding inh – inhibitors of HP1-beta chromodomain binding to methylated histone tails. actives 0.56% (n = 390,000). AlphaScreen HP1-beta / biotin-H3K9me3 peptide binding. P83916. AID 540317. Potency, µM (highest dose often 114 µM), for the others: top-dose activity change, negative = inhibition, actives largely listed as inhibitors; note: potency is the fitted concentration of half-maximal effect; nearly all actives have a fitted effect of over 70% in size
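Compound inhibition of the preformed complex between 50 nM HP1-beta and 50 nM biotinylated H3K9me3 peptide was read by AlphaScreen. Buffer was PBS pH 7.4 with 0.01% Tween-20. Incubations ran 30 min at room temperature, with 10 ug/mL donor/acceptor beads.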
CtBP-E1A inh – inhibitors of CtBP/E1A interaction; actives 0.49% (n = 340,000); AlphaScreen GST-E1A/His-CtBP binding, 1536-well; stronger effect = lower value; activity change, % (no concentration beside the values); AID 651724; in the data active = activity change below about -65%; inconclusive = mostly about -30% to -63%; note: % is set by controls: 0 for no effect and ±100 for the full control effect
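Protein mix (5X: 125 nM each GST-E1A, His-CtBP) was incubated with pinned compound 2 h at 37 deg C in dark, in 50 mM Tris pH 8.0 buffer with 300 mM NaCl. Glutathione donor and nickel acceptor beads followed; AlphaScreen signal read after 1 h.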
BAZ2B block – blocks human BAZ2B; Q9UIF8; actives 4.4% (n = 360,000); AlphaScreen BAZ2B-H3K14Ac peptide displacement; Potency, µM (series often up to 114 µM), for inactives: top-dose activity change, negative = inhibition, actives largely listed as inhibitors; note: potency is the fitted concentration of half-maximal effect; % is set by controls: 0 for no effect and ±100 for the full control effect; nearly all actives have a fitted effect of over 60% in size
Target sequence (Q9UIF8 whole entry, looked up): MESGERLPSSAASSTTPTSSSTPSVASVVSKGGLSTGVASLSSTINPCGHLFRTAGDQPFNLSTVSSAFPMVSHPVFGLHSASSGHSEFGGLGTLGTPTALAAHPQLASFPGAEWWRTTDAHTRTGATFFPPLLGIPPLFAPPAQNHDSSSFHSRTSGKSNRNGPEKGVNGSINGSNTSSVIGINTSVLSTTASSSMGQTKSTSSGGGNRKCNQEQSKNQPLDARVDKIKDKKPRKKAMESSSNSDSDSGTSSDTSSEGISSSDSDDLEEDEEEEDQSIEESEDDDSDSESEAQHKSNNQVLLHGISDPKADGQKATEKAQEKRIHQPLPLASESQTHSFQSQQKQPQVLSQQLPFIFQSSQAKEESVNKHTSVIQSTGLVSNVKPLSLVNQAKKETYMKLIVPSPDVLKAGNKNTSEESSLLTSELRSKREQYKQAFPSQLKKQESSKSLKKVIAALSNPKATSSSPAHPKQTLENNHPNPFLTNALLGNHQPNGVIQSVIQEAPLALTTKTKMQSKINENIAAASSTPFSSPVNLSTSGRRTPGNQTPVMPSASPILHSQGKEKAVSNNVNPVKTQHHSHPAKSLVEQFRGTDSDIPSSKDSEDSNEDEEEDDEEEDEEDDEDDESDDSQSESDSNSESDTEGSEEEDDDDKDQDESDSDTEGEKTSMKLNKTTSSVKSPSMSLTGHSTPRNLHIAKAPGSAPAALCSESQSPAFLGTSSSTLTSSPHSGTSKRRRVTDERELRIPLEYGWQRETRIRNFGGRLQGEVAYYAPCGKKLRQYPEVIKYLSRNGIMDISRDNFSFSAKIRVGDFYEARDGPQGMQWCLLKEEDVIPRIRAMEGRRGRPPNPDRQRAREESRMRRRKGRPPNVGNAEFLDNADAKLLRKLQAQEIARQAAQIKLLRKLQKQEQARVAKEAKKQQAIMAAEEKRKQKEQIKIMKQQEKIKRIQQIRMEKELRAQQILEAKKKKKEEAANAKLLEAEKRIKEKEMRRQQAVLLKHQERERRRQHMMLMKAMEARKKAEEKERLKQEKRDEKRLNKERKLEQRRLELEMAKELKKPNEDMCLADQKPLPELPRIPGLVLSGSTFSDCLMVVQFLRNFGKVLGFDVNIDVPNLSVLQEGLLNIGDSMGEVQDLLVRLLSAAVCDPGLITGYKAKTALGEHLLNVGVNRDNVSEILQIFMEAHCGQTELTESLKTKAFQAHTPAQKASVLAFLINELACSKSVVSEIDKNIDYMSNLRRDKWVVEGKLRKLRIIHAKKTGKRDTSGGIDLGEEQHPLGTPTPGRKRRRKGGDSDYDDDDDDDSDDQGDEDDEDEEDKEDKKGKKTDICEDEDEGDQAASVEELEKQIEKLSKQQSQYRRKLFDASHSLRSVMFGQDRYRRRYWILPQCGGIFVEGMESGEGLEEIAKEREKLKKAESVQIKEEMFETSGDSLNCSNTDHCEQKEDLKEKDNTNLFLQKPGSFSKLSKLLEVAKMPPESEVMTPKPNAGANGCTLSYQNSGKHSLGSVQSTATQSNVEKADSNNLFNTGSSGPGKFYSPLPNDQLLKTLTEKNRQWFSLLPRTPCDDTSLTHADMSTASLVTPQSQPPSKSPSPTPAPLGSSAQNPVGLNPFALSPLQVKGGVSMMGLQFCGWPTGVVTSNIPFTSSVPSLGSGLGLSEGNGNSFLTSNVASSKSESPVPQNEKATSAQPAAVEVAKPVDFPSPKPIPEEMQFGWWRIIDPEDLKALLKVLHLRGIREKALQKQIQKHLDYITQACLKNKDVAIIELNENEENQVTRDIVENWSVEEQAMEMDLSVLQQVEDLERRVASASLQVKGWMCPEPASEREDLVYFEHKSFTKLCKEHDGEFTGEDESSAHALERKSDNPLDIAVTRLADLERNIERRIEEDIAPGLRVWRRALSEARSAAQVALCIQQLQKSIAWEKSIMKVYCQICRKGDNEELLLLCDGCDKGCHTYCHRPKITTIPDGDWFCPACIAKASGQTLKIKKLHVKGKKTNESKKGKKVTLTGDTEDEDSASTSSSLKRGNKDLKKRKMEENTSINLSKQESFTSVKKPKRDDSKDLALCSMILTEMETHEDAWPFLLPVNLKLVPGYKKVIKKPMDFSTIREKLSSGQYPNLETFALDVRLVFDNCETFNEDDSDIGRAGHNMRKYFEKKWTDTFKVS
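Compounds, titrated to a top concentration of 110 uM, were incubated 30 min at room temperature with preformed BAZ2B/acetyl-K14 H3 peptide complex (50 nM each). Proximity signal was measured by AlphaScreen after 20 min with beads.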
JMJD2A Tudor – inhibitors of human JMJD2A Tudor domain; O75164; AlphaScreen JMJD2A-Tudor / H3K4me3 peptide binding; Potency, µM (highest dose often 114 µM), inactives show at the highest dose activity change, negative = inhibition, most hits filed as inhibitors; actives 4.4% (n = 390,000); AID 504339; note: potency is the fitted concentration of half-maximal effect; % is set by controls: 0 for no effect and ±100 for the full control effect; nearly all actives have a fitted effect of over 50% in size
* hit, by the source's call; ? = inconclusive; · = no result shown; ! = repeats disagree; [ ] = remark or other dose. Unless noted, calls come from the whole dose curve; as a rule, active = well fitted inhibition curve with a large enough effect; inconclusive = small, poorly fitted or top-dose-only effect; inactive = no such curve, though single readings can be large or run the other way.

SMILES	G9a block	Six1-Eya2 blk	HP1b binding inh	CtBP-E1A inh	BAZ2B block	JMJD2A Tudor
Cc1cccc(OCCNC(=O)c2cncc(Br)c2)c1	6%[59 µM]	6	33%	·	-1%	1%
O=S(=O)(/N=C(/Nc1ccc(F)c(F)c1F)c1ccccc1)c1ccccc1	24%[59 µM]	12	28%	2	11%	-12%
COc1ccc2c(c1)/C(=N/OC(=O)c1cccs1)CCC2	70%[59 µM]	16	72%	14	23%	44%
CCCSc1ncc(Cl)c(C(=O)N(Cc2ccc(N(C)C)cc2)C2CCS(=O)(=O)C2)n1 (stereo not given)	?	·	-7%	·	22µM*	56µM*
N#Cc1ccc(C(=O)NCC2CCCCC2)cc1	50µM*	0	21%	2	1%	12%
CCOC(=O)NC1(Nc2ccc(C)cc2)Oc2ccccc2O1	?	-10	?	-3	-11%	?
CNC(=S)N(CCc1c(C)[nH]c2ccc(F)cc12)Cc1cccnc1	-48%	-3	12%	·	?	-34%
Cc1ccc(-n2c(C)n[nH]c2=S)cc1	22µM*	17	42%	0	4%	10µM*
Oc1ccc2ccccc2c1C1Nc2cccc3cccc(c23)N1	5µM*	-16	?	-5	40µM*	45µM*
O=C(Cn1nnc2ccccc21)NNC(=S)NC1CCCCC1	-25%	-2	45%	12	2%	-15%
OC(COc1cccc2ccccc12)CN1CCN(c2ccccc2)CC1 (stereo not given)	50µM*	-19	-23%	·	?	50µM*
COc1ccc(-c2nnc3ccc(SCC(=O)Nc4nccs4)nn23)cc1OC	32µM*	?	22%	?	-10%	7%
CCOc1ccc(NC(=O)COC(=O)c2cc(=O)c3ccccc3o2)cc1	20µM*	3	48%	-4	10%	-5%
Cc1nc2scc(C)n2c(=O)c1S(=O)(=O)NC(C)c1ccccc1 (stereo not given)	18%	5	14%	-1	0%	25µM*
Cc1ccc(S(=O)(=O)N2CCN(Cc3cccc(F)c3)CC2)cc1	·	-2	?	3	·	3.2µM*
O=C(O)CCN1C(=O)/C(=C\c2cccc(OCC(=O)Nc3ccc(Cl)cc3)c2)SC1=S	?	-22	45µM*	?	45µM*	-25%[11.4 µM]
O=C(NCCN1CCOCC1)c1cc([N+](=O)[O-])ccc1Cl	56µM*	-1	58%	7	?	0%
CC(C)c1cc(C(=O)Nc2sc3c(c2C#N)CCC3)no1	?	0	12%	0	-3%	-1%
Cc1ccc(C)c(N(C(=O)c2snc(C(N)=O)c2N)C(C(=O)NCC2CCCO2)c2cccs2)c1 (stereo not given)	12%	-8	19%	4	-13%	11µM*
C#CCOCCOCCOCCNc1nc(N2CCOCC2)nc(N2CCN(C(=O)[C@H]([C@@H](C)CC)n3cc([C@@H](N)CO)nn3)CC2)n1	?	0	?	-2	-27%	-26%
CC#C[C@@]1(O)CC[C@H]2[C@@H]3CCC4=CC(=O)CCC4=C3[C@H](c3ccc(N(C)C)cc3)C[C@]21C	5µM*	·	·	·	·	·
O=C(O)CCCCCNC(=O)OCC1c2ccccc2-c2ccccc21	18%[2.33 µM]	-6	19%	-11	58%	-16%
CCN1C=C(Cc2ccc(OC)cc2)C2=C(C1)C(c1ccc(OC)cc1)C(C#N)=C(N)O2 (stereo not given)	?	-29	-29%	-15	45µM*	?
O=C(Nc1ccc2oc(-c3ccncc3)nc2c1)c1ccc(Br)o1	32µM*	0	-3%	-9	-19%	-14%
Cc1ccc(-c2cc3c(n2-c2ccc(F)cc2)CC(C)(C)CC3=O)cc1	-31%[59 µM]	·	-8%	·	-25%	-24%
SMILES	G9a block	Six1-Eya2 blk	HP1b binding inh	CtBP-E1A inh	BAZ2B block	JMJD2A Tudor
O=C1Cc2ccccc2C(=O)N1CCc1ccccc1	32µM*	6	35%	-6	4%	-22%
Cc1cc(NC(=O)CSc2nnc(CNC(=O)c3cccc(C(F)(F)F)c3)o2)no1	·	-72*	22%	-78*	8%	-24%
Cc1nnc(SCC(=O)Nc2c(C)n(C)n(-c3ccccc3)c2=O)n1Cc1ccccc1	3%	2	47%	5	-4%	6%
CSc1ccc(CNCc2ccco2)cc1	?	-8	16%	-1	-31%	-18%
Cc1sc2nc(CSCC(=O)N(C)CC(=O)Nc3ccc(F)cc3)[nH]c(=O)c2c1C	50µM*	-8	17%	-24	-11%	-19%
COc1cc(C2c3c(oc4ccc(C)cc4c3=O)C(=O)N2Cc2ccccc2)ccc1O (stereo not given)	-11%[59 µM]	·	20%	·	-33%	-13%
COc1ccc(-n2c(CN3CCOCC3)nc3ccc([N+](=O)[O-])cc3c2=O)c(OC)c1	45µM*	-7	26%	3	-28%	-24%
COc1ccc(NC(=O)CSc2nc(-c3ccccc3)nc3cc(=O)[nH]n23)cc1	17%[59 µM]	·	33%	·	-37%	-23%
CCCS(=O)(=O)NC(=O)C1(C)CCN(C(=O)c2ccc(OC)cc2)C1 (stereo not given)	·	4	·	7	·	·
Fc1ccc(-c2nc(-c3cccs3)c(-c3cccs3)[nH]2)cc1	-6%[59 µM]	·	13%	·	-4%	-17%
S=c1[nH]nc(-c2ccc3ccccc3n2)n1-c1ccccc1Cl	?	-17	-6%[57 µM]	-12	3%	?
c1ccc2c(c1)Nc1cc3ccccc3cc1S2	40µM*	2	2%	-5	-30%	-28%
O=C1NC[C@@H](CCCCN2C[C@H](Cc3ccc(O)cc3)N(CCc3ccc(O)cc3)C(=O)C2=O)N(Cc2ccccc2)C1=O	·	-3	·	-4	·	·
Fc1cccc2sc(Nc3nc4c(F)cccc4s3)nc12	28%[59 µM]	-14	31%	-7	-5%	-10%
CCOc1cc(C2NC(=O)c3c(sc4c3CCN(C)C4)N2)ccc1OC(=O)c1ccc(Br)cc1 (stereo not given)	-1%[59 µM]	·	53%	·	4%	-8%
Oc1cccnc1CN1CCOCC1	·	-8	30%	-3	·	7.9µM*
COC(=O)C(=O)/C=C(\O)c1c(C)cc(C)cc1C	18µM*	-5	8%	-2	79µM*	?
Nc1ccc(S(=O)(=O)c2ccc(N3CCOCC3)c(N)c2)cc1	·	11	·	-7	·	·
Cn1c(=O)c2sc3c(c2n(CC(=O)Nc2ccccc2)c1=O)COC(C)(C)C3	·	1	41%	2	0%	-12%

From PubChem
